Experimental data taken from the supplement of paper PMC12067093, “Discovery and optimisation of a covalent ligand for TRIM25 and its application to targeted protein ubiquitination” (Chemical Science, 2025).
Targets with the largest changes are over-represented here; the source holds about 21,000 in all.

Compound: Cc1cc(ccc1-c1ccccc1)C(=O)N1CCCN(CC1)C(=O)CCl [compound 10]
Assay: probe-labelled cysteine peptide fold change vs DMSO (competition) (log2 fold change); higher = less target engagement (more negative = stronger competition)
Conditions: THP-1, incubation time: 4 h
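Further: competitive profiling in live THP-1 cells: cysteine peptides tagged with an iodoacetamide desthiobiotin (IA-DTB) probe, intensity after compound treatment relative to DMSO-treated cells.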

## PRKCD_Q05655_261+264_CEDCGMNVHHK (UniProt Q05655)
UniProt Q05655, sequence (Q05655 whole entry, looked up): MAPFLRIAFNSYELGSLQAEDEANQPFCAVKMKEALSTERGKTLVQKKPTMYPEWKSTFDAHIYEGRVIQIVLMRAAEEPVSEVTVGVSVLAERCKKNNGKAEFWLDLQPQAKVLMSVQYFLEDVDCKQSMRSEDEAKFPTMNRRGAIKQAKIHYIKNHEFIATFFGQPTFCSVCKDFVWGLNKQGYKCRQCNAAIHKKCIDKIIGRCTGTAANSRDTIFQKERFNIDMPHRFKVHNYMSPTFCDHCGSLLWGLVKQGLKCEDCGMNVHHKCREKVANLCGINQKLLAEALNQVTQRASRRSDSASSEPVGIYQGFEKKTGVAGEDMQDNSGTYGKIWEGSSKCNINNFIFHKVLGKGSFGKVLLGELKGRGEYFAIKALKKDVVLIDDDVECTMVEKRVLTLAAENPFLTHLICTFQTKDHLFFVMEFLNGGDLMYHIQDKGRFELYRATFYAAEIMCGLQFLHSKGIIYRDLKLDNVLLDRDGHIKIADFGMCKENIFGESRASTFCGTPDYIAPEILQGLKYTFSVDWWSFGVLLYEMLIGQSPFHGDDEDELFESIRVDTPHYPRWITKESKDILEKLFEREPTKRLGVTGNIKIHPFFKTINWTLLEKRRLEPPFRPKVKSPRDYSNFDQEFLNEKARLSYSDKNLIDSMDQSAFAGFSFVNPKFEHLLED
10 µM
  probe-labelled cysteine peptide fold change: -0.702
50 µM
  probe-labelled cysteine peptide fold change: -1.69

## PTPMT1_Q8WUK0_127+132_YQSLGQCVYVHCK (UniProt Q8WUK0)
10 µM
  probe-labelled cysteine peptide fold change: 0.0587
50 µM
  probe-labelled cysteine peptide fold change: -0.0194

## RHOG_P84095_18_TCLLICYTTNAFPK (UniProt P84095)
UniProt P84095, sequence (P84095 whole entry, looked up): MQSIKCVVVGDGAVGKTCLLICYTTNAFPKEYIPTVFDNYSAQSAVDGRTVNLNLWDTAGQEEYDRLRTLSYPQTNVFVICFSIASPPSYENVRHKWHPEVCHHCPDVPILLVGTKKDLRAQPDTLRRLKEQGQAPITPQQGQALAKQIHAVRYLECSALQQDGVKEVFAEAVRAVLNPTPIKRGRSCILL
10 µM
  probe-labelled cysteine peptide fold change: -0.108
50 µM
  probe-labelled cysteine peptide fold change: 0.0979

## RGMB_Q6NW40_226_ITIIFKAHHECTDQK (UniProt Q6NW40)
UniProt Q6NW40, sequence (Q6NW40 whole entry): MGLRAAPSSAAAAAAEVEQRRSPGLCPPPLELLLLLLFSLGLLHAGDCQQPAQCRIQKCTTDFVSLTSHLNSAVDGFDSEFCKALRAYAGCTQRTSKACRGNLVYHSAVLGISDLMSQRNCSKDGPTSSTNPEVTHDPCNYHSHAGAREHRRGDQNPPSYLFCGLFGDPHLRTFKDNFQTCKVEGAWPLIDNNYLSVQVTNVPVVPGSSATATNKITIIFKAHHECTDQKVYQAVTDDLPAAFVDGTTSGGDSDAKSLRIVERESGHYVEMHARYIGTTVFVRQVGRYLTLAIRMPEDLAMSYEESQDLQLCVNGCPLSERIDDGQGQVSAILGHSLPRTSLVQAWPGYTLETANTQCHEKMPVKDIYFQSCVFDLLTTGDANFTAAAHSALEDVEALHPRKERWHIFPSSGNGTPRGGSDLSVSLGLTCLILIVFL
10 µM
  probe-labelled cysteine peptide fold change: -0.0752
50 µM
  probe-labelled cysteine peptide fold change: -1.11

## PTPRC_P08575_610_SCNLDEQQELVERDDEK (UniProt P08575)
10 µM
  probe-labelled cysteine peptide fold change: -0.427
50 µM
  probe-labelled cysteine peptide fold change: -1.12

## PRPF4_O43172_441_RCVYTIPAHQNLVTGVK (UniProt O43172)
10 µM
  probe-labelled cysteine peptide fold change: -0.0522
50 µM
  probe-labelled cysteine peptide fold change: -0.2

## RLF_Q13129_400_TIACLLPEDLEVRR (UniProt Q13129)
UniProt Q13129, sequence (Q13129 whole entry, looked up): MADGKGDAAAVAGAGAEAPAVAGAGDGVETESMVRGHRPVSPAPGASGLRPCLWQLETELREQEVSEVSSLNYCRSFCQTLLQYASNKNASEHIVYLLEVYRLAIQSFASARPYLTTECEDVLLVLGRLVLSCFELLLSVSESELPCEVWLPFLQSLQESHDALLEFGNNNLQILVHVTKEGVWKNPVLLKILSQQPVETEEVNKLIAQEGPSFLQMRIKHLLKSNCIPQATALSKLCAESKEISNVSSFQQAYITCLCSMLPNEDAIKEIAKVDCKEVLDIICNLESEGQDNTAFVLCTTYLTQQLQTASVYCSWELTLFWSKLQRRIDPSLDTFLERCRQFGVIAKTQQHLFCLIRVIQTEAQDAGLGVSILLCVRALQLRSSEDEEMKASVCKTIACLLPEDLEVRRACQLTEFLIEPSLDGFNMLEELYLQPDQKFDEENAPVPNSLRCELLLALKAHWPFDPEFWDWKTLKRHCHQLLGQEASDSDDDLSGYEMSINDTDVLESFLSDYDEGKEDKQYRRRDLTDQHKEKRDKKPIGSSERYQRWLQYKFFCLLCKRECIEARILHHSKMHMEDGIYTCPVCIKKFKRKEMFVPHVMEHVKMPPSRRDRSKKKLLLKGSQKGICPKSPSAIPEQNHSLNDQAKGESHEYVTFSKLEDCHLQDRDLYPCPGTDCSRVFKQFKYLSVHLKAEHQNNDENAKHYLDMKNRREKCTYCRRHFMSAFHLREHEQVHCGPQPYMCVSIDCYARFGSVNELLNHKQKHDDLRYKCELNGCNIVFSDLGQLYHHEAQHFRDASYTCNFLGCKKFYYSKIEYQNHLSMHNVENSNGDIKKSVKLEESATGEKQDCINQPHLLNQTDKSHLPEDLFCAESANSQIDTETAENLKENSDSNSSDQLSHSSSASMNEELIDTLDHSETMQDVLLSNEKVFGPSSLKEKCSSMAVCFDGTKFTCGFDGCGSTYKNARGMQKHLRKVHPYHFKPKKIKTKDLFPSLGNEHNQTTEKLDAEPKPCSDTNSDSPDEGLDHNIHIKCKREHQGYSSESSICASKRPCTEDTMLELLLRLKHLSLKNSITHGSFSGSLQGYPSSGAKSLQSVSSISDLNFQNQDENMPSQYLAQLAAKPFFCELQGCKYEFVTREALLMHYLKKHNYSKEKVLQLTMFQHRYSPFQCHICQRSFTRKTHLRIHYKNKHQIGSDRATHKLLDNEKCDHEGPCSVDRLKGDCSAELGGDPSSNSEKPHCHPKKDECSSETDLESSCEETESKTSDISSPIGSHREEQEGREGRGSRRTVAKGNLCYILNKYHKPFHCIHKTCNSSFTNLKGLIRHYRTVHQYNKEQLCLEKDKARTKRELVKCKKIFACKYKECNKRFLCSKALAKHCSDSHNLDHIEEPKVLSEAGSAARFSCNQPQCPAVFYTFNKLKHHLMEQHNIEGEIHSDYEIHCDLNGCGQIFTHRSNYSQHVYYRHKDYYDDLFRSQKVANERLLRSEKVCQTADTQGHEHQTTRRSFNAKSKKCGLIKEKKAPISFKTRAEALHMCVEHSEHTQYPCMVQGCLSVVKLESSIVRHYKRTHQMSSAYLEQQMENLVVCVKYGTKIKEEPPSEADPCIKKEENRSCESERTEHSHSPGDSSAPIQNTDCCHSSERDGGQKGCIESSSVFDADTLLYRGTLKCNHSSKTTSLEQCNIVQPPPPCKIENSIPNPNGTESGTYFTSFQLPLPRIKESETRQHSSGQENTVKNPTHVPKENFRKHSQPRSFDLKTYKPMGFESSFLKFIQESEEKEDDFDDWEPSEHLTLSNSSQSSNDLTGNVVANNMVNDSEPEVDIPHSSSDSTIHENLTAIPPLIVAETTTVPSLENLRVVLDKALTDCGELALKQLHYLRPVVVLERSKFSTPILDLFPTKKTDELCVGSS
10 µM
  probe-labelled cysteine peptide fold change: -0.0742
50 µM
  probe-labelled cysteine peptide fold change: -0.58

## RBM28_Q9NW13_97_NENSECPK (UniProt Q9NW13)
10 µM
  probe-labelled cysteine peptide fold change: -0.0194
50 µM
  probe-labelled cysteine peptide fold change: 0.16

## RCHY1_Q96PM5_43_LCHDNNEDHQLDR (UniProt Q96PM5)
UniProt Q96PM5, sequence (Q96PM5 whole entry, looked up): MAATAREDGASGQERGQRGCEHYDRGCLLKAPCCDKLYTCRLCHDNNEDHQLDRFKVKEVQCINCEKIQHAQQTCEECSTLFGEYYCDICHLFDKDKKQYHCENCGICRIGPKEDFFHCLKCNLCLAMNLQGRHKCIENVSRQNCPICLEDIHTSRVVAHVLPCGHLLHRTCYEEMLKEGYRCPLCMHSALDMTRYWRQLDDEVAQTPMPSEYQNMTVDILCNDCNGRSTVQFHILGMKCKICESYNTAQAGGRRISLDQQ
10 µM
  probe-labelled cysteine peptide fold change: 0.344
50 µM
  probe-labelled cysteine peptide fold change: 2.12

## PRMT3_O60678_67_LFTSAEETFSHCK (UniProt O60678)
UniProt O60678, sequence (O60678 whole entry, looked up): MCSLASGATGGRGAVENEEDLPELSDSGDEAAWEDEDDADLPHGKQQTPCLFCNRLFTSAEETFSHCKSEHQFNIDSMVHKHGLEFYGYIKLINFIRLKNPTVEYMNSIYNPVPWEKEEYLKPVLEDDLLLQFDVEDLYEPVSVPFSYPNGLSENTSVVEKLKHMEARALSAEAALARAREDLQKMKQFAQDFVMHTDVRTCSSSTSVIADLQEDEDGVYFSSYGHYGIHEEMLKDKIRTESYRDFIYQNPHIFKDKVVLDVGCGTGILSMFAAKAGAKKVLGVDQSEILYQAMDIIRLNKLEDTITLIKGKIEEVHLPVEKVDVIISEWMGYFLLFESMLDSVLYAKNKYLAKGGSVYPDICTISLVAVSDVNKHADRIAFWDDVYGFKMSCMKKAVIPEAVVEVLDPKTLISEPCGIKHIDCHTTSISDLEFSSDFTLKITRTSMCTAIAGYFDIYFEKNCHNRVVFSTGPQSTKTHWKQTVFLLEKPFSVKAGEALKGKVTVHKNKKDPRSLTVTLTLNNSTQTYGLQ
10 µM
  probe-labelled cysteine peptide fold change: 0.049
50 µM
  probe-labelled cysteine peptide fold change: 0.0747

## RFC3_P40938_32_NLVQCGDFPHLLVYGPSGAGK (UniProt P40938)
UniProt P40938, sequence (P40938 whole entry, looked up): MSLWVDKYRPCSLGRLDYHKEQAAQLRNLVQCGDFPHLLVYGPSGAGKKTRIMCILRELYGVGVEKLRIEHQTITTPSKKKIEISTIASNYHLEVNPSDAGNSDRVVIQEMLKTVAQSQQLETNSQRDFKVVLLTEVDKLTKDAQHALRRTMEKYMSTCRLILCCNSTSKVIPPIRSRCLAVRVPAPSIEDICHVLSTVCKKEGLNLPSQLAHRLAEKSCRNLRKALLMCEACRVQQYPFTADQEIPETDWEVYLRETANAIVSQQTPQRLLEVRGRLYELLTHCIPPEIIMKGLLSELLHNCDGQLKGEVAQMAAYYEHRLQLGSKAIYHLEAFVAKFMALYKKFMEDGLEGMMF
10 µM
  probe-labelled cysteine peptide fold change: -0.122
50 µM
  probe-labelled cysteine peptide fold change: 0.124

## RDH13_Q8NBN7_30_DYVTGGACPSK (UniProt Q8NBN7)
UniProt Q8NBN7, sequence (Q8NBN7 whole entry, looked up): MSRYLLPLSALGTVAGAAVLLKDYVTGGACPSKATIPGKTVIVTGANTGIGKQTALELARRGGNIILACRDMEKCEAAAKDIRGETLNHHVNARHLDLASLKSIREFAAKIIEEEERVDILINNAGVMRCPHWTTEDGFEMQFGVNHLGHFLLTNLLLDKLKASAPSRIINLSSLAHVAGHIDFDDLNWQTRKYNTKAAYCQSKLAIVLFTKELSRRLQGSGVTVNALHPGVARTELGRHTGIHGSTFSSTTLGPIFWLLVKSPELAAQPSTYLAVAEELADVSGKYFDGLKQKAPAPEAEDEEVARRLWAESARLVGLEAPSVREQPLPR
10 µM
  probe-labelled cysteine peptide fold change: -0.162
50 µM
  probe-labelled cysteine peptide fold change: -0.083

## PRXL2A_Q9BRX8_88_RPGCFLCR (UniProt Q9BRX8)
UniProt Q9BRX8, sequence (Q9BRX8 whole entry, looked up): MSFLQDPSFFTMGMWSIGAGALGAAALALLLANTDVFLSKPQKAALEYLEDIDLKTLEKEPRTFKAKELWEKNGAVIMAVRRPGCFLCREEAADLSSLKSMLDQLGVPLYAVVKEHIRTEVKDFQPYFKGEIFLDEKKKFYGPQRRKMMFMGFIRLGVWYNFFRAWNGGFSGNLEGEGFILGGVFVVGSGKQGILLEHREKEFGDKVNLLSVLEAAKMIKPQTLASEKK
10 µM
  probe-labelled cysteine peptide fold change: -2.04
50 µM
  probe-labelled cysteine peptide fold change: -2.18

## RNF123_Q5XPI4_1277_ACINQHLMNNK (UniProt Q5XPI4)
10 µM
  probe-labelled cysteine peptide fold change: -0.0494
50 µM
  probe-labelled cysteine peptide fold change: -0.231

## PRKDC_P78527_1507_QCLPSLDLSCK (UniProt P78527)
10 µM
  probe-labelled cysteine peptide fold change: 0.0976
50 µM
  probe-labelled cysteine peptide fold change: -1.07
